From PubChem BioAssay AID977607 (Broad Institute, 2014)
Out of some 1,500 compounds screened, about 460 (31%) were called active. About 1% were inconclusive and are not listed.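 How the source made its calls: active means curve reaches 40% activation over neutral controls at an AC40 no higher than the top valid tested concentration; inconclusive means no clear call, values can overlap the other calls; inactive means signal moving opposite to the expected increase, and the rest.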 A selection follows. Results with a measured potency or affinity are listed apart.

Test: GLuc-reported insulin release enhancers, glucose-stimulated beta cells – cell-based, INS-1E, Gaussia luciferase, luminescence, cherry-pick, set 2, dose response (AID 977607);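 further: 0% = median of the plate neutral control wells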
Details: INS-1E GLuc insulin secretion reporter, 2-3 h, stronger effect = higher value; at 35 µM, 100% = signal doubled over neutral wells unless noted

Max activation, inactive:
CN(Cc1ccccc1)C(=S)NC(=O)c1ccc(-c2ccccc2)cc1 -29.1% [at 3.8 µM, 100% = signal doubled over neutral wells]
Cc1cccnc1NC(=O)c1ccc(S(=O)(=O)N2CCCCC2)cc1 -21.1% [at 3.8 µM, 100% = signal doubled over neutral wells]
COc1cc(NC(=O)c2c(-c3ccccc3Cl)noc2C)c2ncccc2c1 -28.8% [at 11 µM, 100% = signal doubled over neutral wells]
CC1CC(C)CN(CC(O)COCc2ccccc2F)C1 (stereo not given) -21.2% [at 0.0016 µM, 100% = signal doubled over neutral wells]
COc1ccc(OC)c(N(CC(=O)NN=C2CCN(C)CC2)S(=O)(=O)c2ccccc2)c1 -25.4% [at 0.135 µM, 100% = signal doubled over neutral wells]
CC(NC(=O)C1CCCN1S(=O)(=O)c1ccc2c(c1)n(C)c(=O)c(=O)n2C)c1ccccc1 (stereo not given) -14.2% [at 0.015 µM, 100% = signal doubled over neutral wells]
c1cc2c(cc1CN1CCN(C3CCCCCC3)CC1)OCO2 -12.6% [at 0.135 µM, 100% = signal doubled over neutral wells]
Cc1cc(S(=O)(=O)NCc2cccnc2)ccc1F -23% [at 3.8 µM, 100% = signal doubled over neutral wells]
COC(=O)c1sc2ccccc2c1NC(=O)c1cccs1 -14.7% [at 0.046 µM, 100% = signal doubled over neutral wells]
O=C(Nc1nonc1NC(=O)c1cccs1)c1cccs1 -48.2%
Cc1ccc(NC(=O)c2cccs2)cc1NC(=O)c1ccccc1Cl 18.8% [at 1.2 µM, 100% = signal doubled over neutral wells]
Cc1cc(C)nc(NC(=O)c2ccc(Cl)cc2Cl)n1 -21.7% [at 0.135 µM, 100% = signal doubled over neutral wells]
CCOC(=O)c1nc(NCc2cccnc2)c2ccccc2n1 -21% [at 1.2 µM, 100% = signal doubled over neutral wells]
CCCCNC(=O)c1ccccc1NC(=O)C1=C(C)OCCS1 -8.81% [at 0.005 µM, 100% = signal doubled over neutral wells]
O=C(O)CCCC(=O)N1CCN(c2nc(-c3ccccc3)c3ccccc3n2)CC1 16.9% [at 0.42 µM, 100% = signal doubled over neutral wells]
O=C(Nc1ccccc1N1CCOCC1)C1=NN(c2ccccc2)C(=O)CC1 16.2%
CS(=O)(=O)N1CCN(c2ccccc2NC(=O)c2ccco2)CC1 22.3%
CC1(C(=O)NCC2CCCCC2)CCN1CCc1ccccc1 (stereo not given) -18.8% [at 0.0016 µM, 100% = signal doubled over neutral wells]
CC(C)(C)OC(=O)N1CCCN(C(=O)c2ccc(Cl)cc2)CC1 -21.4% [at 0.135 µM, 100% = signal doubled over neutral wells]
CN1CCN(C(=O)c2cccc(-c3cnc4cnc(-c5ccccc5Oc5ccccc5)cn34)c2)CC1 -43%
N#CN=CN1CC=C(c2ccc(Cl)cc2)CC1 30.6% [at 3.8 µM, 100% = signal doubled over neutral wells]
CC1=NN(C(N)=S)C(=O)C1N=Nc1ccccc1C (stereo not given) -15.4%
Cc1cc(C)n(-c2nc(NCCN(C)C)c3c4c(sc3n2)CCCC4)n1 22.9%
O=C(Cn1[nH]c(=O)c2ccccc2c1=O)OCC(=O)c1ccc(F)cc1 -10.7% [at 0.046 µM, 100% = signal doubled over neutral wells]
CC(=O)Nc1nc(CC(C)C)cc(-c2ccco2)c1C#N -15.6% [at 0.135 µM, 100% = signal doubled over neutral wells]
CCOC(=O)c1sc2ncn(/N=C/c3cccnc3)c(=O)c2c1C -22.4% [at 0.0016 µM, 100% = signal doubled over neutral wells]
Cc1cccc(C)c1NC(=O)NC1CCc2ccccc21 (stereo not given) -27.2%
Cc1noc(C)c1NC(=O)N(C)C[C@H]1Oc2c(NC(=O)C3CCCCC3)cccc2C(=O)N([C@H](C)CO)C[C@@H]1C -26.4% [at 0.015 µM, 100% = signal doubled over neutral wells]
COc1ccc(C(=O)c2cnc[nH]2)cc1OC -12% [at 0.015 µM, 100% = signal doubled over neutral wells]
CCC(c1nnnn1-c1ccc2c(c1)OCCO2)N1CCc2ccccc2C1 (stereo not given) 36.8% [at 1.2 µM, 100% = signal doubled over neutral wells]
COc1ccc(C2=NN(C(=O)c3ccco3)C(c3ccco3)C2)cc1OC (stereo not given) 9.84% [at 0.42 µM, 100% = signal doubled over neutral wells]
COc1ccc(-c2nc(CCNC(=O)c3ccco3)cs2)cc1OC 53% [at 0.015 µM, 100% = signal doubled over neutral wells]
COc1ccc(N2CC(NS(=O)(=O)c3cccs3)CC2=O)cc1OC (stereo not given) -12.7% [at 11 µM, 100% = signal doubled over neutral wells]
COc1ccc2c(c1)[C@@]1(OCCC=C[C@H]1C)C(=O)N2CC1CC1 15.8% [at 11 µM, 100% = signal doubled over neutral wells]
O=C(NNC(=O)c1cc2cc3ccccc3nc2s1)c1cccc(C(F)(F)F)c1 -20.1% [at 0.015 µM, 100% = signal doubled over neutral wells]
CC(C)Cc1nc2oc3c(NCc4cccnc4)ncnc3c2c2c1CCC2 30.3% [at 0.42 µM, 100% = signal doubled over neutral wells]
CCc1ccc2c(c1)cc(CN(Cc1ccco1)C(C)=O)c1nnnn12 -18.4% [at 0.005 µM, 100% = signal doubled over neutral wells]
O=C(Nc1nccs1)c1cc(N2CCOCC2)nc2ccccc12 -23.7%
COc1ccc(-c2nc(N3CCC(C)CC3)[nH]c(=O)c2C#N)cc1 28.1% [at 11 µM, 100% = signal doubled over neutral wells]
COc1ccc(C)c(-n2c(=O)n(Cc3ccccc3)c(=O)c3[nH]cnc32)c1 38.9% [at 0.42 µM, 100% = signal doubled over neutral wells]
COc1cccc(-n2c(=O)n(Cc3ccccc3)c(=O)c3[nH]cnc32)c1C 14.5%
CCc1nc2c(OCc3ccccc3C)cccn2c1N(C)C(=O)c1ccco1 -25.5%
C=CCNC(=S)Nc1ccc2cn[nH]c2c1 -18.8% [at 0.0016 µM, 100% = signal doubled over neutral wells]
O=C(Nc1ccnn1C1CCN(C2CCC2)CC1)c1ccccc1Cl -5.42%
COc1ccc(N2C(=O)CC(Sc3nc(C)cc(C)c3C#N)C2=O)cc1 (stereo not given) -11.1% [at 11 µM, 100% = signal doubled over neutral wells]
CCNc1nc(NCC)nc(Nn2cnnc2)n1 -14.4% [at 0.42 µM, 100% = signal doubled over neutral wells]
CC(C)Cn1nc(-c2ccccc2)c2ccccc2c1=O -16.6% [at 0.0016 µM, 100% = signal doubled over neutral wells]
Cc1ccc(-c2[nH]nc3c2C(c2cccnc2)C(C#N)=C(N)O3)cc1 (stereo not given) 36.3% [at 0.0016 µM, 100% = signal doubled over neutral wells]
COCCNc1nc(Oc2ccc(C(N)=O)cc2)c2sccc2n1 -20.7% [at 0.0016 µM, 100% = signal doubled over neutral wells]
COCCNc1nc(NCCCN(C)C)c2sccc2n1 -23.1%
CCCN1Cc2cccc(C(=O)NCc3ccccc3)c2C1=O -24.8% [at 0.046 µM, 100% = signal doubled over neutral wells]
Cc1ccc2c(c1)CCCN2C(=O)c1ccc2c(c1)OCO2 -14.4% [at 0.0016 µM, 100% = signal doubled over neutral wells]
CCOc1ccc(CCNC(=O)COc2cccc(-n3cnnn3)c2)cc1OCC -22.6% [at 0.005 µM, 100% = signal doubled over neutral wells]
CCOc1ccc(CCNC(=O)COC(=O)c2cccnc2SC)cc1OCC -22.4% [at 0.0016 µM, 100% = signal doubled over neutral wells]
COc1ccccc1Nc1c2c(nc3ccc(N)cc13)CCCC2 -15.8% [at 0.135 µM, 100% = signal doubled over neutral wells]
